Here are results for 40 compounds from PubChem BioAssay (NCI).

Values joined by “and” are separate entries in the source; they are usually repeats but may differ in a detail not shown here. Equal values may be shown once. Compounds without any hit were thinned out: in the full panel of roughly 83,000, 20% have a hit.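 How to read the values: 0–100, growth inhibition (40 = 60% inhibited); 0, no net growth; -100 to 0, cell death (-40 = 40% of starting cells died; -100 = all dead).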 Unmarked numbers belong to inactive results. Active and inactive are the calls of the source. Rule for the calls: active = growth percent below 10; inactive = the rest.

In this experiment the test system is MDA-MB-468 breast. The experiment can be described thus: NCI-60 one-dose screen, 48 h (100 = growth as untreated, 0 = no growth, -100 = all killed). To be noted: 10 µM unless noted.
Regarding `COc1ccc2c(c1)NC(=O)CN2c1nc(NC2CC2)nc2ccccc12`, the growth was 8.4% (active). Take `O=C1CSC(c2ccccc2Cl)N1c1nnc(-c2ccncc2)o1` (stereo not given): the growth is 98.4%. As for `c1ccc([P+](CCC[P+](c2ccccc2)(c2ccccc2)c2ccccc2)(c2ccccc2)c2ccccc2)cc1`, the growth was 23.7%. `C=C1C(=O)O[C@H]2[C@H]1CC/C(C=Nc1ccc(C(F)(F)F)cc1N)=C\CC[C@@]1(C)O[C@@H]21`: the growth was 1.92% (active). Next, `COc1ccccc1/C=C1\Oc2cc(OCCCN3CCCC3)ccc2C1=O`: 85.9%; `COc1ccccc1NS(=O)(=O)c1cccc(C(=O)Nc2ccc(Br)cc2)c1`: 3.03% (active). For the compound `COc1ccc2nc(-n3nc(C)cc3C)c(-n3nc(C)cc3C)nc2c1`, the growth is 103%. With `CC1Cc2ccccc2N1NC(=O)c1ccc(Cl)c(S(N)(=O)=O)c1` (stereo not given), the growth was 94.8%. For the compound `O=C1c2ccc3c4c(ccc(c24)C(=O)N1CCCCO)C(=O)N(CCCCO)C3=O`, the growth was -29.2% (active). `CCN1CCN(c2nc(C)cc(NCc3cc(Nc4ccnc5cc(Cl)ccc45)ccc3F)n2)CC1`: the growth is -23.1% (active). Consider `Nc1cc2c([nH]c[n+]2CC#CCCl)c(SCC#CCCl)n1`, for which the growth is -57.1% (active). Regarding `Nc1cc(N)c(N)cc1N`, the growth was 84.7%. As to `CS(=O)(=O)c1nccc(-c2c(-c3cccc(O)c3)nc3sccn23)n1`, the growth was 60.1%. Regarding `CNC(=O)c1cc(Oc2ccc3nc(NC(=O)NC(C)C)sc3c2)ccn1`, the growth is 34.3%. In the case of `OC(CCC(O)(c1ccccc1)c1ccccc1)(c1ccccc1)c1ccccc1`, the growth is 93.6%. Regarding `OCC(CO)(CCl)CCl`, the growth is 107%. For the compound `COC(=O)[C@H](C(C)C)n1c(=O)c2cc(OC)c(OC)cc2c2cnc3[nH]ccc3c21`, the growth was 36.5%. Regarding `CS(=O)(=O)c1nsc(N)n1`, the growth was 109%.

`COc1ccc(CCNc2nc(SC)nc(-c3cccc([N+](=O)[O-])c3)c2C#N)cc1OC`: the growth was 84.8%. Regarding `COC(=O)c1ccc2oc(NC(=O)c3ccc(N4CCOCC4)c([N+](=O)[O-])c3)nc2c1`, the growth is 113%. On to `Fc1cccc(COc2ccc(Nc3ncnc4onc(-c5ccccc5)c34)cc2)c1`, for which the growth was 9.54% (active). On to `O=C1C=C(Nc2ccccc2)c2ncccc2C1=O`, for which the growth was -61.3% (active).

With `CNS(=O)(=O)c1ccc(Cl)c(Cl)c1`, the growth is 101%.

In the case of `NC(CO)(CO)c1ccccc1`, the growth is 79.9%. As for `Cc1ccc(C(=O)N/N=C/c2ccc3c(c2)OCO3)cc1`, the growth was 101%.

Consider `O=C1C2=C(C(=O)c3ccccc31)C(O)(S(=O)(=O)O)C(O)(S(=O)(=O)O)C1N=CC=CC21` (stereo not given), for which the growth is 18.4%. Take `O=C(/C=C/C=C/c1ccc2c(c1)OCO2)N1CCCCC1`: the growth was 106% and 105%. As for `Cn1c(=O)c2[nH]c(C(O)C(O)C(O)C(O)CO)nc2n(C)c1=O` (stereo not given), the figure is 118%; as for `CNC(=O)c1[nH]cc(-c2ccccc2)c1-c1cc(OC)c2c(c1OC)OCO2`, 100%. As to `COc1ccc2c3ccnc(C(F)(F)F)c3n(CCCCN)c2c1`, the growth is 33.7%.

As to `COc1ccc2c(c1)[nH]c(=O)c1c3cc(C)c(C)cc3cn21`, the growth is 7.03% (active).

Consider `O=c1[nH]c(CNc2ccc(NCc3c(-c4ccccc4)no[n+]3[O-])cc2)nc2c1cnn2-c1ccccc1`, for which the growth was 33.2%. For the compound `CC1(C)C=CC[C@]2(C)[C@H]3CC[C@@H]4[C@H]5[C@H](C(=O)/C=C/c6cccnc6)CC[C@]5(CO)CC[C@@]4(C)[C@]3(C)CC[C@@H]12`, the growth is -60.7% (active). Regarding `CN(C)CCOC(=O)Nc1ccc(Cl)cc1`, the growth was 104%. Turning to `CCOC(=O)N1C/C(=C/c2ccc(Cl)cc2)C(=O)/C(=C/c2ccc(Cl)cc2)C1`, the growth was 33.1%. In the case of `COc1ccc(-c2cc(/C=C/C(=O)c3ccc(N)cc3)[nH]n2)cc1OC`, the growth was -1.28% (active). Take `CC(C)C[C@H](NC(=O)/C=C/Cn1ccc2ccccc2c1=O)B(O)O`: the growth is -6.84% (active). With `COc1cc(/C=C/c2cc(/C=C/c3ccc(O)c(OC)c3)n(C(=O)Nc3ccc(Cl)cc3)n2)ccc1O`, the growth is -26.4% (active). Regarding `CC[C@@H](C(=O)[C@@H](C)[C@@H](O)[C@H](C)[C@@H]1O[C@@H]([C@@H](CC)C(=O)O)CC[C@@H]1C)[C@H]1OC2(C=C[C@@H](O)[C@]3(CC[C@@](C)([C@H]4CC[C@](O)(CC)[C@H](C)O4)O3)O2)[C@H](C)C[C@@H]1C` (stereo not given in full), the growth is -9.66% (active). With `Cn1cc(-c2csc(-c3c[nH]c4ccc(F)cc34)n2)c2cccnc21`, the growth was -22.7% (active).
